# A selection: hits, their analogues and other compounds. The true share with any hit is near 1.1%.
# LANA DNA inh = inhibitors of KSHV C-LANA binding to DNA, primary screen, biochemical, fluorescence polarization, FAM-LBS DNA, MBP-C-LANA, single point; inhibition, % at 9 µM; actives 0.078% (n = 340,000); AID 504423, 2011;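 active means highest replicate inhibition at or above 60% at 9 µM, even if other replicates fall short; inactive means all replicates below 60% inhibition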;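 further: 0% = neutral control wells and 100% = 4 µM acridine orange control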
# N-glyco inh = increase of ERlucT glycosylation luciferase signal, primary screen, N-linked glycosylation inhibitor project, D54 ERlucT cells, luminescence, set 2; reporter increase, % at 12.5 µM; actives 0.23% (n = 360,000); AID 588692, 2011; D54 ERlucT glycosylation luciferase reporter, 24 h; percent of 100 nM tunicamycin response;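 active means mean luciferase reporter signal, scaled so untreated is 0 and the glycosylation-blocking control 100, at or above a set limit in every replicate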;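 further: luciferase carries N-glycosylation sites so blocking glycosylation raises the light; 0% = median of neutral control wells and 100% = median of 100 nM tunicamycin wells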
# Keap1 Nrf2 FP = Keap1-Nrf2 protein-protein interaction inhibitors, primary screen, biochemical, fluorescence polarization, single point | Kelch-like ECH-associated protein 1 (Homo sapiens), Q14145 | Keap1 Kelch-Nrf2 peptide fluorescence polarization, 1536-well | inhibition, % at 9.4 µM | actives 0.15% (n = 340,000) | AID 504523, 2011; in the data active means inhibition above about 12%;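 further: human Keap1 Kelch domain with fluorescein labeled Nrf2 9mer peptide probe; 0% = neutral control wells and 100% = peptide positive control; higher means more block of Keap1 binding to Nrf2 peptide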
# NSD2 inh = NSD2 histone methyltransferase inhibitors, primary screen, biochemical, AlphaScreen, single concentration, set 2; NSD2 peptide methylation, 120 min; inhibition, % at 12.5 µM; actives 0.54% (n = 310,000); in the data active means inhibition above about 50%
# CASP6 VEID inh = human caspase-6 inhibitors, primary screen, biochemical, VEID-R110 fluorescence, single point, set 2; P55212; purified caspase-6, Z-VEID-R110 cleavage fluorescence; actives 0.53% (n = 350,000); inhibition, % at 12.5 µM; AID 686996, 2013;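 active means mean inhibition across replicates at least about 35%, with every replicate also reaching that limit, limit read from the data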;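 further: 0% = median of neutral control wells and 100% = no fluorescence left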
# HDAC3 inhib = HDAC3 deacetylase inhibitors, primary screen, biochemical, fluorescence, cell-free homogeneous | recombinant HDAC3, fluorogenic peptide/trypsin coupled | inhibition, % at 8.3 µM | actives 0.15% (n = 320,000); in the data active means inhibition above about 26%, passing the limit was not always enough
# AlphaScreen art = AlphaScreen signal interference with preloaded methylated product, dose response, artefact control for NSD2 inhibitor project, biochemical, cherry-picked samples; actives 9.4% (n = 1,500); AlphaScreen artifact counterscreen, preloaded methylated H4 peptide; shares compounds with NSD2 inh; AC35, µM (top dose mostly 10 µM), for inactives: at the top dose activity change, negative = signal loss; call rule not given here
# * marks the source's active call; other numbers are inactive results; x = no result given.
SMILES,LANA DNA inh,N-glyco inh,Keap1 Nrf2 FP,NSD2 inh,CASP6 VEID inh,HDAC3 inhib,AlphaScreen art
CCOC(=O)N1CCN(C(=S)NCCOC)CC1,-1,-1,1,69*,x,-9,1%
C[C@@H]1CCCCO[C@@H](CN(C)S(=O)(=O)c2cccs2)[C@@H](C)CN([C@@H](C)CO)C(=O)c2cc(NS(=O)(=O)c3ccccc3)ccc2O1,x,x,x,x,1,x,x
COc1ccc(NC2CCCN(C(=O)c3ccccc3N3CCOCC3)C2)cc1OC (stereo unspecified),-1,2,-2,72*,4,0,1%
O=C(COc1ccccc1O)NCCN1CCOCC1,0,-2,-1,52*,2,-3,2%
CCOC(=O)c1ccc(CC(=O)c2ccc(O)c(O)c2O)o1,6,0,-8,91*,16,x,-8%
CCCN(CCC)CCCNC(=O)c1ccc(CS(=O)(=O)c2c(Cl)cccc2Cl)o1,0,-4,-5,63*,-23,5,-5%
O=C(NCCCN1CCCC1=O)Nc1cc(Cl)ccc1Cl,-1,3,1,14,-7,-10,x
CCOC(=O)C1=C(C)OC2(O)c3ccccc3C(=O)C12O (stereo unspecified),x,2,x,107*,24,1,1%
O=C(O/N=C(/c1ccccc1)c1ccncc1)c1cccc(F)c1,1,0,5,14,0,17,x
COc1ccc(NC2=CC(c3cccc(OC)c3)N(c3ccc(OC)cc3)C2=O)cc1 (stereo unspecified),-2,-1,-4,52*,x,3,-8%
CCN(CC)c1ccc(C(=C2C=CC(=[N+](CC)CC)C=C2)c2ccc(N(CC)CC)cc2)cc1,-1,-23,1,154*,25,x,0.43µM*
O=C(NCCCn1ccnc1)C1CCN(S(=O)(=O)c2ccc(F)cc2)CC1,-1,1,-4,57*,-13,-5,-2%
CCC(=O)N(C)C[C@H]1Oc2cc(C#CCOC)ccc2S(=O)(=O)N([C@@H](C)CO)C[C@H]1C,x,x,x,x,1,x,x
Cc1ccc(NS(=O)(=O)c2ccc3c(c2)n(C)c(=O)n3C)cc1C,1,8,1,11,3,1,x
O=C(O)c1ccc2c(c1)C(=O)/C(=C/c1ccccc1)C2=O,19,1,2,48,8,0,x
CCO[C@@H]1OC(C(=O)N2CCCC2)=C[C@H](c2ccc3c(c2)OCO3)[C@H]1CCCO,x,x,x,x,2,x,x
O=C(Cn1cnc2c(cnn2-c2ccccc2)c1=O)OCc1ccccc1,1,1,2,95*,x,-2,5%
O=C(C[C@H]1C[C@H]2c3cc(NC(=O)CC4CC4)ccc3O[C@H]2[C@H](CO)O1)NCc1ccncc1,x,x,x,x,-4,x,x
C[C@@H]1CCCCO[C@@H](CN(C)C(=O)c2ccccc2)[C@H](C)CN([C@H](C)CO)C(=O)c2cc(NC(=O)c3ccncc3)ccc2O1,x,x,x,x,1,x,x
CC1CN(C(=O)COC(=O)/C=C/c2ccccc2)CC(C)O1 (stereo unspecified),x,1,x,61*,-2,x,-4%
CO[C@@H]1CN(C)C(=O)c2cc(NC(=O)c3ccno3)ccc2OC[C@@H](C)NC[C@@H]1C,x,x,x,x,1,x,x
CCNC1CCC(Nc2ccnc3cc(Cl)ccc23)CC1 (stereo unspecified),-4,3,1,89*,-9,x,-5%
COc1cccc(NC(=O)N[C@H]2CC[C@H](CC(=O)Nc3ccccc3)O[C@H]2CO)c1,x,x,x,x,1,x,x
